Bioassay records: PubChem, several laboratories
PERK inh: inhibitors of human PERK kinase; Q9NZJ5; inhibition, % at 5.6 µM; actives 0.17% (n = 220,000); AID 1416; CHO PERK-DD fusion, SEAP luminescence translation reporter;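 active = inhibition above the mean inhibition of all tested compounds plus 3 SD, set separately per screening campaign, cut at about 2.9% in these data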;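 note: PERK kinase domain activated by AP20187 dimerizer at 100 nM; 0% = DMSO with dimerizer and 100% = rapamycin at 8.4 µM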
Target sequence (Q9NZJ5 whole entry, looked up, the tested form may be a part): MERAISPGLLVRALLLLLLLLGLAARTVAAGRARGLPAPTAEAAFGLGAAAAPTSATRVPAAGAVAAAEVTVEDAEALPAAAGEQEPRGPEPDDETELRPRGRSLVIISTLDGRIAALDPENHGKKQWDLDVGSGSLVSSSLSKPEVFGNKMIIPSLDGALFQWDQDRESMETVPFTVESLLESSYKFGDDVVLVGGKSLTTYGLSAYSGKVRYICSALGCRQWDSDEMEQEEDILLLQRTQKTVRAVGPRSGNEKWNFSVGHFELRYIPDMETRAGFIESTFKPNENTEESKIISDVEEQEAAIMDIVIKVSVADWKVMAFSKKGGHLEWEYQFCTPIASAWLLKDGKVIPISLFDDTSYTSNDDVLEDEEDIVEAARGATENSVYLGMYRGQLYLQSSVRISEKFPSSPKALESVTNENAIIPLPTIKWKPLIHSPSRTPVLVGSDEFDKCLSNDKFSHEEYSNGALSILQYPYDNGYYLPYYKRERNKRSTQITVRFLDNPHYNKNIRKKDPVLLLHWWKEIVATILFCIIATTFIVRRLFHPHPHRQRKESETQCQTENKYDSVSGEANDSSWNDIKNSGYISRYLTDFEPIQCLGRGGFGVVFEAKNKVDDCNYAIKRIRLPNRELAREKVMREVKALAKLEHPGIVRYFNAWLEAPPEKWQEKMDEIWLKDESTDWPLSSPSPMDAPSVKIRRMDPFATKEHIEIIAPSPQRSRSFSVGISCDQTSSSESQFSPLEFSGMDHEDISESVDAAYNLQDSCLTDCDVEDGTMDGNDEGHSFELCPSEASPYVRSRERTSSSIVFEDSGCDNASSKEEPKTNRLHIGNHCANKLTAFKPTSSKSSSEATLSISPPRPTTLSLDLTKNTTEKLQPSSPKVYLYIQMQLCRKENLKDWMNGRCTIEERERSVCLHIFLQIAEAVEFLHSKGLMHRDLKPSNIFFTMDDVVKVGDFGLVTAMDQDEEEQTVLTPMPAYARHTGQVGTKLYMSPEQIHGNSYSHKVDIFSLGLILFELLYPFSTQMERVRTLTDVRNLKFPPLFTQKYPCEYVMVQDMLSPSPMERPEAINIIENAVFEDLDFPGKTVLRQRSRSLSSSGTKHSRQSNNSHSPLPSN
eIF4H FP inh: inhibitors of RNA binding by human eIF4H; eIF4H fluorescence polarization binding assay; inhibition, % at 35 µM; actives 0.94% (n = 290,000); AID 2012;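 note: calls also rest on retests at 20 µM and on dose response follow-up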
PABP1 MLLE inh: inhibitors of microRNA-mediated deadenylation, human PABP1 MLLE binding | P11940 | GST-MLLE / FITC-PAM2 fluorescence polarization | inhibition, % at 20 µM | actives 0.36% (n = 360,000) | AID 588489; in the data active = inhibition above about 35%, passing the limit was not always enough;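 note: plate controls were DMSO wells with GST-MLLE for no effect and wells lacking GST-MLLE protein for full effect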
PABP FP inh: blocks human PABP binding to poly(A) RNA | P11940 | fluorescence polarization | inhibition, % at 35 µM | AID 2014 | actives 1% (n = 290,000);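 note: calls also rest on retests at 20 µM and on dose response follow-up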
GRK2 aptamer HTS: inhibitors of human GRK2 displacing RNA aptamer; inhibition of aptamer binding, % at 10 µM; bead flow cytometry, FAM-aptamer displacement from GRK2; AID 488847; P25098; actives 0.59% (n = 330,000);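 active = inhibition of aptamer binding above 40%, roughly 3 SD of noise, on plates passing a quality check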;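 note: median bead fluorescence of bound FAM aptamer so fluorescent compounds give negative values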
GRK2 inh confirm: human GRK2 inhibition confirmation, cherry pick 1; aptamer displacement, % at 10 µM; bead-bound GRK2, FAM-aptamer displacement, flow cytometry; actives 4% (n = 2,000); shares compounds with GRK2 aptamer HTS; AID 504451;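 active = aptamer displacement above 40%, near three times the noise of non-fluorescent compounds, on plates passing quality checks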;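 note: negative values mostly reflect intrinsic compound fluorescence rather than true enhancement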
Aptamer quench 1: counter-screen for GRK2 aptamer inhibitors: fluorescent aptamer quenchers. fluorescence change (kMESF span), kMESF (no concentration beside the values). 110 tested, under 10 active. AID 504521. Fluorescent RNA aptamer beads, quenching, flow cytometry; hits give high values. shares compounds with GRK2 aptamer HTS;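 active = compounds whose bead fluorescence drops by more than 37 kMESF across the dose range, marking them as dye quenchers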
Aptamer quench SP: quenches fluorescent RNA aptamer, GRK2 hit artifact; shares compounds with GRK2 aptamer HTS; Carboxyfluorescein RNA aptamer on beads, flow cytometry quenching; hits give low values; fluorescence response (% of DMSO), % at 10 µM; 2,000 tested, under 10 active; AID 504580;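 active = compounds that quench the bead-bound fluorescent RNA probe, cutting fluorescence to under half of the solvent control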;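 note: counterscreen run without GRK2 so only probe quenching by compound is measured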
GRK2 confirm 2: confirmation of human GRK2 inhibitors binding RNA aptamer site; AID 504782; inhibition of aptamer binding, % at 10 µM; shares compounds with GRK2 aptamer HTS; 360 tested, under 10 active; bead-bound GRK2, FAM-aptamer displacement, flow cytometry;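 active = inhibition of aptamer binding above 40%, about triple the noise seen with nonglowing compounds, on plates passing quality control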;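 note: negative values mostly come from compounds that fluoresce themselves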
FAM quench CP2: quenches fluorescent RNA aptamer, GRK2 hit artifact; shares compounds with GRK2 aptamer HTS; carboxyfluorescein RNA aptamer beads, flow cytometry quenching; hits give low values; fluorescence response vs DMSO, % at 10 µM; 360 tested, under 10 active;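 active = response vs DMSO under 50%, meaning signal dropped by over half, treated as fluorescence quencher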;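 note: labelled aptamer on streptavidin beads without GRK2 as a quench counter-screen; 100% = bead fluorescence of DMSO wells and lower means quenching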
Numbers without * were called inactive; ? = inconclusive; . = no result given. An excerpt weighted towards active compounds, which were near 1.9% of everything screened. Unless noted, the rule behind the calls is not given here.

SMILES | PERK inh | eIF4H FP inh | PABP1 MLLE inh | PABP FP inh | GRK2 aptamer HTS | GRK2 inh confirm | Aptamer quench SP | others
O=C1NC(=O)/C(=C\c2ccc(O)cc2O)S1 | 1 | ? | 22 | ? | 76* | 3 | 102
OCCN(Cc1ccccc1)CC1CC2C=CC1C2 (stereo not drawn) | 2 | -2 | 2 | 2 | 46* | -3 | 95
Cc1c(C(=O)N2CCc3ccccc3C2)oc2ccccc12 | . | -2 | -7 | -1 | 1 | . | .
CCOC(=O)CSC1=C(C#N)C(=O)NC(c2ccc(OC)cc2)S1 (stereo not drawn) | -1 | 7 | 38 | 35 | 3 | . | .
CC1=CC(C)C(COC(=O)CN2CCCCC2)C(C)C1 (stereo not drawn) | 0 | -10 | 17 | -7 | 2 | . | .
CC1CCN(S(=O)(=O)c2cc(C(=O)N3CCN(c4ccccc4)CC3)ccc2Br)CC1 | . | . | -15 | . | . | . | .
O=C(O)[C@H](Cc1ccccc1)NC(=O)N1CCCCCC1 | . | -5 | 5 | 4 | 100* | -1 | 99
CC(C)(C)N(Cc1ccccc1)C(=O)COC(=O)Cn1cnc2ccccc2c1=O | 0 | 2 | 1 | -10 | 0 | . | .
Cc1cc(CNC(=O)CC2C(=O)NCCN2Cc2ccc(-c3ccccc3)cc2)nn1C (stereo not drawn) | 1 | 11 | 8 | 4 | 3 | -15 | 96
CCNc1nc(OC)nc(N2CCC(Cc3ccccc3)CC2)n1 | 1 | -3 | -1 | 8 | 100* | . | . | GRK2 confirm 2=10;FAM quench CP2=107
COc1ccccc1N1CCN(CC(=O)N(CC(C)C)c2c(N)n(CC(C)C)c(=O)[nH]c2=O)CC1 | 0 | -7 | 15 | 11 | 0 | . | .
Cc1cc(C)cc(NC(=S)/C(=C(\[O-])c2ccc(Cl)cc2Cl)[n+]2ccc(C(C)(C)C)cc2)c1 | 1 | -11 | 2 | -1 | 41* | -4 | 101
CN(Cc1ccccc1)C(=O)COC(=O)CCC(=O)c1ccc(F)cc1 | . | . | 7 | . | 31 | -4 | 97
CC1=NN(c2ccc(Cl)cc2)C(=O)C1 | 1 | 7 | 13 | -26 | 0 | . | .
COc1ccccc1/C=C\C=N\n1c(-c2ccc(Cl)cc2Cl)n[nH]c1=S | 0 | 14 | -81 | 4 | 2 | . | .
O=C(Cc1ccccc1)Nn1cnc2ccccc21 | 1 | -4 | 7 | 37 | 55* | -4 | 97
CCOC(=O)C1=NN(C(=O)c2ccc(OC)cc2)C(O)(c2ccc(Cl)cc2)C1 (stereo not drawn) | 0 | 42 | -15 | 1 | 0 | . | .
CCc1nc2ccc(C(=O)NCCc3ccccn3)cn2c1N(C)CCC(C)C | . | . | -2 | . | . | . | .
O=C(CSc1nnc(NC(=O)Cc2ccccc2)s1)NCc1ccco1 | 0 | -2 | 1 | -12 | 60* | -1 | 92
c1ccc(CN2CC[C@@H](Nc3nccn4ccnc34)C2)cc1 | . | . | -16 | . | . | . | .
CCOc1ccc(NC(=O)c2cc3ccccc3cc2O)cc1 | 1 | 98* | 15 | 73* | 28 | 10 | 100
COc1ccc2c(c1)CC=C1C2CCC2(C)C(=O)C(=NO)CC12 (stereo not drawn) | . | . | -1 | . | . | . | .
CSc1ccc(CN2CCN(C(C)C)C(CCO)C2)cc1 (stereo not drawn) | 0 | 8 | 5 | -20 | 91* | -4 | 104
CN(C)CCCN(C(=O)CCS(=O)(=O)c1ccccc1)c1nc2cc3c(cc2s1)OCO3 | . | -8 | -3 | -6 | 16 | . | .
O=C(O)c1cc(N/N=C/c2ccncc2)ccc1Cl | 2 | -5 | 11 | 5 | 17 | . | .
SMILES | PERK inh | eIF4H FP inh | PABP1 MLLE inh | PABP FP inh | GRK2 aptamer HTS | GRK2 inh confirm | Aptamer quench SP | others
CC(C)(C)c1ccc(C(=O)N2CCNCC2)cc1 | 0 | -5 | 9 | 3 | 65* | 3 | 103
O=C(/C=C/c1ccco1)NCc1ccco1 | 1 | 86* | -11 | 60* | 60* | 0 | 93
CC(=O)n1cc([C@@H]2C=C(C(=O)Nc3ccccc3)O[C@H](OCc3ccc(CO)cc3)C2)c2ccccc21 | 1 | -8 | -8 | -24 | 64* | -1 | 100
O=C(NC1CCCCC1)N1CCN(Cc2nc3ccccc3c(=O)[nH]2)CC1 | 1 | . | 1 | . | 0 | . | . | GRK2 confirm 2=-6;FAM quench CP2=100
CC(C)c1nnc(NC(=O)CCC2CCCCC2)s1 | . | -1 | 5 | -8 | 0 | . | .
O=C(NC1CCCC1)c1cccc(NC(=O)c2ccco2)c1 | -1 | 6 | -2 | -1 | 4 | 2 | 99
CCc1ccc(/C(C)=N/NC(=O)CNC(=O)/C=C/c2ccco2)cc1 | . | . | -12 | . | 42* | 12 | 91
COc1ccccc1N1CCN(/N=C(\C)c2ccccc2O)CC1 | . | -4 | -1 | 14 | 55* | -1 | 100
COc1ccc(C(=O)C2CCCN(C(=O)/C=C/c3cnc[nH]3)C2)c(C)c1 (stereo not drawn) | . | 1 | -4 | 9 | 6 | . | .
N[C@@H](Cc1ccccc1)c1nnc2sc(SCc3ccccc3)nn12 | -1 | -8 | 19 | 11 | 55* | -13 | 127
COc1ccc(-c2cn[nH]c2N)cc1 | 2 | -2 | 5 | -6 | 63* | 2 | 82
Oc1c(Br)cc(Br)cc1C=NCc1ccc(F)cc1 | 1 | 8 | 8 | -4 | 41* | 6 | 97
COCCSc1nnc(NC(=O)CCS(=O)(=O)c2ccccc2)s1 | . | 3 | -7 | -4 | 0 | 0 | 100
C[C@H](CO)N1C[C@H](C)[C@@H](CN(C)S(C)(=O)=O)Oc2ccc(NC(=O)c3ccncc3)cc2C1=O | . | . | 3 | . | 3 | . | .
CCc1nc2c(OCc3cccc(Cl)c3)cccn2c1N(C)C(C)=O | . | . | 0 | . | . | . | .
C=CCc1cccc2cc(C(=O)Nc3ccc(F)cc3)c(=O)oc12 | 0 | -3 | 11 | -1 | 5 | . | .
COc1ccc(S(=O)(=O)N2CCOCC2)cc1NC(=O)c1cc2ccccc2o1 | . | . | -15 | . | . | . | .
COC(=O)[C@H](Cc1ccccc1)NC(=O)N1CCN(c2ccc(F)cc2)CC1 | 0 | 2 | -4 | -9 | 0 | -1 | 99
CC(C)c1ccc(N2C(=O)CC(NNC(=O)c3cccnc3)C2=O)cc1 (stereo not drawn) | 1 | 4 | -11 | 6 | 98* | 2 | 98
